# Experimental data reported in PubChem BioAssay.
# Calls of active or inactive are those of the source.
# How the values were obtained:
# [1] = binders of probe aFSTL3 on microarray, primary screen, stem cell growth factor project, biochemical, small-molecule microarray, fluorescence 635/667 (AID 1064); details: higher = more signal;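 note: measures binding of the biotinylated anti-FSTL3 antibody to printed compounds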
# [2] = binders from COS7 lysate, DM2A8 probe, primary screen, torsin A project, cell lysate, small-molecule microarray, fluorescence 635/667 (AID 1065); details: higher = more signal, COS7 lysate expressing mutant human TOR1A
# [3] = binders of probe aFGF2 on microarray, primary screen, stem cell growth factor project, biochemical, small-molecule microarray, fluorescence 635/667 (AID 1067); details: higher = more signal;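 note: measures binding of biotinylated aFGF2 protein to printed compounds on slides; z-score merges feature fluorescence and signal-to-noise across triplicate slides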
# [4] = binders of probe aFGF10 on microarray, primary screen, stem cell growth factor project, biochemical, small-molecule microarray, fluorescence 635/667 (AID 1071); details: higher = more signal;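 note: score merges 667 nm spot intensity and signal to noise from triplicate slides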
# [5] = target: Neurogenic locus notch homolog protein 2 (Homo sapiens) (UniProt Q04721); assay: Notch2 binders on small-molecule microarrays, primary screen, biochemical, small-molecule microarray, 635 nm fluorescence, stem cell growth factors (AID 1073); details: Notch2 binding, higher = more signal
# [6] = target: Pro-neuregulin-1, membrane-bound isoform (Homo sapiens) (UniProt Q02297); assay: NRG1 binders on small-molecule microarrays, primary screen, psychiatric disease protein project, biochemical, small-molecule microarray, fluorescence 635/667 (AID 1075); details: NRG1 binding, 635 nm fluorescence, higher = more signal;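 note: score combines 667 nm spot fluorescence with signal to noise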
# [7] = test system: Neuregulin-1 EGF-like domain; assay: binders of neuregulin-1 EGF-like domain, primary screen, biochemical, small-molecule microarray, 635 nm fluorescence (AID 1081); details: small-molecule microarray binding, higher = more signal;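 note: binding of the protein to compounds printed on small-molecule microarray slides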
# [8] = FRG1 promoter luciferase signal modulators, primary screen, FRG1 inhibition for FSHD, cell-based, C2C12 myotubes, firefly/Renilla luciferase, luminescence (AID 1084); details: higher = more signal, called active from +8 up or from −8 down
# [9] = binders of probe aFST on microarray, primary screen, stem cell growth factor project, biochemical, small-molecule microarray, fluorescence 635/667 (AID 1086); details: higher = more signal;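 note: score merges 667 nm fluorescence with signal-to-noise of each printed compound spot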
# [10] = binders of probe aHhip on microarray, primary screen, stem cell growth factor project, biochemical, small-molecule microarray, fluorescence 635/667 (AID 1087); details: higher = more signal;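 note: score merges spot fluorescence at 667nm with spot signal to noise ratio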
# [11] = test system: PRMT1 (protein arginine N-methyltransferase 1); assay: PRMT1 binders on small-molecule microarrays, primary screen, biochemical, small-molecule microarray, 635 nm fluorescence (AID 1088); details: small-molecule microarray binding, higher = more signal;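 note: binding of Prmt1 protein to compounds spotted on small-molecule microarray slides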
# [12] = yeast growth modulation, basal conditions, primary screen, YJM789 clinical isolate, OD600, 24 h (AID 1089);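 note: growth of clinical yeast isolate S. cerevisiae YJM 789 seeded 1000 cells per well; test concentration not given here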; details: S. cerevisiae YJM789 growth, higher = more signal, called active from +8 up or from −8 down
# [13] = fission yeast growth modulation, primary screen, strain 972, OD600, 24 h, no modulator (AID 1090);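 note: basal condition with compound alone and no growth modifier present; test concentration not given here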; details: S. pombe 972 growth, higher = more signal, called active from +8 up or from −8 down
# [14] = S. cerevisiae growth modulation with rapamycin, primary screen, strain BY4716, OD600, 96 h (AID 1091); details: higher = more signal, called active from +8 up or from −8 down; note: test concentration not given here
# [15] = target: Torsin-1A-interacting protein 2 (Homo sapiens) (UniProt Q8NFQ8); assay: LULL1 binders on small-molecule microarray, primary screen, cell lysate, human LULL1 lysate, 635/667 nm fluorescence (AID 1092); details: hLULL1 lysate binding, 635 nm fluorescence, higher = more signal;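 note: probe is lysate of COS7 cells overexpressing human LULL1; score merges per-feature 667 nm fluorescence with signal-to-noise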
# [16] = E. coli growth modulation, two-sided OD650, primary screen, E. coli filamentation project, strain DRC41, 24 h (AID 1093); details: OD650, 24 h, higher = more signal, called active from +8 up or from −8 down;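 note: MC1000 strain lacking acrAB efflux and sulA so SOS filamentation is blocked; test concentration not given here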
# [17] = small-molecule microarray binders of probe aLefty2, primary screen, biochemical, biotinylated probe, 635/667 nm fluorescence (AID 1094); details: higher = more signal;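 note: score merges spot fluorescence near 667 nm with spot signal-to-noise ratio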
# [18] = test system: Noggin (protein binding on small-molecule microarray); assay: Noggin binders on small-molecule microarray, primary screen, biochemical, 635/667 nm fluorescence (AID 1095); details: 635 nm fluorescence, higher = more signal;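 note: score merges 667 nm feature fluorescence with signal to noise over triplicate slides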
# [19] = target: Neurogenic locus notch homolog protein 3 (Homo sapiens) (UniProt Q9UM47); assay: NOTCH3 binders on small-molecule microarray, primary screen, biochemical, 635/667 nm fluorescence (AID 1096); details: NOTCH3 binding, 635 nm fluorescence, higher = more signal
# [20] = small-molecule microarray binders of probe aEGFR, primary screen, biochemical, biotinylated probe, 635/667 nm fluorescence (AID 1097); details: higher = more signal;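 note: probe is a biotinylated anti-EGFR antibody binding compounds printed on slides; score combines fluorescence near 667 nm and signal to noise of each spot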
# Torsin-1A-interacting protein 2 (Homo sapiens), sequence (Q8NFQ8 whole entry, looked up): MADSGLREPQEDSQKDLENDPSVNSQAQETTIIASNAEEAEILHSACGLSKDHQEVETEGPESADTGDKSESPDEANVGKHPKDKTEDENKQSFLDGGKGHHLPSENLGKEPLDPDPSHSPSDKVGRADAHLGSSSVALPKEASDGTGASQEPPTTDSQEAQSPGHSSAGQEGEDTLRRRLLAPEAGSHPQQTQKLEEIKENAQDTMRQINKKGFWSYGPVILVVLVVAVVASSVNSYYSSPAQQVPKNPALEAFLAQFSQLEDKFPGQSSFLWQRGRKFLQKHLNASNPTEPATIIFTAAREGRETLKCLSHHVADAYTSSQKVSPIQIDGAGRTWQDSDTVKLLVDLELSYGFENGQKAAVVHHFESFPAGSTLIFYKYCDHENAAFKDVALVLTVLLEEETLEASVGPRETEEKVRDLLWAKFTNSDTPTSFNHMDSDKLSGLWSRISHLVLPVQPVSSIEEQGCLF
# Neurogenic locus notch homolog protein 2 (Homo sapiens), sequence (Q04721 whole entry, looked up, canonical isoform): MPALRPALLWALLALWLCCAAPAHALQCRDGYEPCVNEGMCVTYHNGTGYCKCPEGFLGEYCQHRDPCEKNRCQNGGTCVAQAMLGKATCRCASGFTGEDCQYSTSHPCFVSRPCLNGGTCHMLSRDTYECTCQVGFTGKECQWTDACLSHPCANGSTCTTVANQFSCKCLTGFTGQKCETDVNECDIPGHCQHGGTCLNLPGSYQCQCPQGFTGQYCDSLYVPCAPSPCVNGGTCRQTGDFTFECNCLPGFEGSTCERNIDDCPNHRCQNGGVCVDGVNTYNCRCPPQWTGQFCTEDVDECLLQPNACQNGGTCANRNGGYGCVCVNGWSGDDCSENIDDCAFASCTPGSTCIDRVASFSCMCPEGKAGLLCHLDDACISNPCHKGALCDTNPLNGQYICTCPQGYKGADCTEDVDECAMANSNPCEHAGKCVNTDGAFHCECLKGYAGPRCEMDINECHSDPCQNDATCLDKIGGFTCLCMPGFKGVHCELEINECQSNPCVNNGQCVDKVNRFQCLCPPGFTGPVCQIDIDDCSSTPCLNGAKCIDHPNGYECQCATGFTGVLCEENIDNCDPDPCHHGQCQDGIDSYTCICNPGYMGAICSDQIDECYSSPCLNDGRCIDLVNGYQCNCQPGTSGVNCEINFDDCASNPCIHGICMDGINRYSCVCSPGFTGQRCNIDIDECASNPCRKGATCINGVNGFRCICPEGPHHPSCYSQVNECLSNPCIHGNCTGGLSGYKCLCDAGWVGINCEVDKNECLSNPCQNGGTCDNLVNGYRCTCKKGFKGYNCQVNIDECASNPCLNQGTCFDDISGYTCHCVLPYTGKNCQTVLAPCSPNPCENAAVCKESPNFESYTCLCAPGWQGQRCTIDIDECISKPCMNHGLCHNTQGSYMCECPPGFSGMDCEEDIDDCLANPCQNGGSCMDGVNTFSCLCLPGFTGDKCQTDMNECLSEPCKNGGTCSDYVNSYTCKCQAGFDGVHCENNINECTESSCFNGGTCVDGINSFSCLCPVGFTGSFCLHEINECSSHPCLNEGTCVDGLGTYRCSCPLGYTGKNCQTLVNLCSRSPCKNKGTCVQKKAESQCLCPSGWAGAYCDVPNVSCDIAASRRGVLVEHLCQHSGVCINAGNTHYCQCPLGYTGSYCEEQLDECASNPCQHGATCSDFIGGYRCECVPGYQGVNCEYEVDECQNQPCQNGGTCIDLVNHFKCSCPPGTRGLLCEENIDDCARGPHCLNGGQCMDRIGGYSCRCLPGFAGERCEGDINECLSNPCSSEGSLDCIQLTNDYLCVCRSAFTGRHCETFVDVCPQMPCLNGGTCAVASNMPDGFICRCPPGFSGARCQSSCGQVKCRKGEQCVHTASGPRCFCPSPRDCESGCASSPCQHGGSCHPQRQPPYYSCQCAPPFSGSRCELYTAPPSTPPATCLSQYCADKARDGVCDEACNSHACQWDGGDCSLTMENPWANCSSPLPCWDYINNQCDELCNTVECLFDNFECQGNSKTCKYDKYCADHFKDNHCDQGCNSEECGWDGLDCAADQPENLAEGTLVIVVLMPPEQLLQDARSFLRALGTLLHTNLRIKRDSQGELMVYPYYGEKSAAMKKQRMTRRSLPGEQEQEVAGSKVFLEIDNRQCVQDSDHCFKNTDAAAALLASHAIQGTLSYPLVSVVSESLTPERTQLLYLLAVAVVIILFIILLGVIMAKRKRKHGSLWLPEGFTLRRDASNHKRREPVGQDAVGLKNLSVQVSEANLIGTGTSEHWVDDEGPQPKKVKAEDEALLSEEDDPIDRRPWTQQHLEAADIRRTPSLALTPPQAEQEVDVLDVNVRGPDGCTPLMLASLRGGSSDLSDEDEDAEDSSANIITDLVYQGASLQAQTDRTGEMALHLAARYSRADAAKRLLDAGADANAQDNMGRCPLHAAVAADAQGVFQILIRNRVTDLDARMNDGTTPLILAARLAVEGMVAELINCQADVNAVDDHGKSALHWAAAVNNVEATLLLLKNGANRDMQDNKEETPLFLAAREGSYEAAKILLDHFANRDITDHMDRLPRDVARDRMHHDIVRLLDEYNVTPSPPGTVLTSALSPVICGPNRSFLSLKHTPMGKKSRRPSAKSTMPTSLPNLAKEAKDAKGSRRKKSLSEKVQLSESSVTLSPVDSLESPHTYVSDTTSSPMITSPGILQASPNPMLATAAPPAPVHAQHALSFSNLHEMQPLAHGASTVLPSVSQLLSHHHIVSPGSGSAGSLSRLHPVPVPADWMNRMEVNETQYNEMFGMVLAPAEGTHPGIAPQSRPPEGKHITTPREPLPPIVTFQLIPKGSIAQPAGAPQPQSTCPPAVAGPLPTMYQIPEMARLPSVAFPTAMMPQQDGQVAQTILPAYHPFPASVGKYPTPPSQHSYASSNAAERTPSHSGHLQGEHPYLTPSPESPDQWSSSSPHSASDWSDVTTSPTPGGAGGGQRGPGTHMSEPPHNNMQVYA
# Pro-neuregulin-1, membrane-bound isoform (Homo sapiens), sequence (Q02297 whole entry, looked up, the tested form may be a part, canonical isoform): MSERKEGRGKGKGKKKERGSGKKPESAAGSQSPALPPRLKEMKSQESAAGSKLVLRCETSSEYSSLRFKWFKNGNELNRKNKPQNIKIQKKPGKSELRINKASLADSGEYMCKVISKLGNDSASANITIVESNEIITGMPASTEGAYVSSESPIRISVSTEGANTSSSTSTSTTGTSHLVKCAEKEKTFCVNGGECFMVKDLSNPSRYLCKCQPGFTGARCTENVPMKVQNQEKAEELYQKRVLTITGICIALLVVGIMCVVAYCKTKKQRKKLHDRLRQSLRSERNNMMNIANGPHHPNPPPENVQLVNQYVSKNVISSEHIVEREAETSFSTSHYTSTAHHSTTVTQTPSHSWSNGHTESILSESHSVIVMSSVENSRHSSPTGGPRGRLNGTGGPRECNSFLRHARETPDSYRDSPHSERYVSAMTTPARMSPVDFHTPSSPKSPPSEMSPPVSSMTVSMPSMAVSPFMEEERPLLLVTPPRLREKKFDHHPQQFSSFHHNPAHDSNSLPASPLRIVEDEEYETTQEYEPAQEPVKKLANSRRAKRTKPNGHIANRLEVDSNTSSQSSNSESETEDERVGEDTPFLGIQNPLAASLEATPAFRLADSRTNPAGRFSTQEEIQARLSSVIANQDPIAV
SMILES,composite z-score [1],composite z-score [2],composite z-score [3],composite z-score [4],composite z-score [5],composite z-score [6],composite z-score [7],z-score [8],composite z-score [9],composite z-score [10],composite z-score [11],z-score [12],z-score [13],z-score [14],composite z-score [15],z-score [16],composite z-score [17],composite z-score [18],composite z-score [19],composite z-score [20]
C=CCN1C(=O)[C@@]2(CCC(=O)OC(C)(C)C)N=C(c3ccc(OCCCO)cc3)O[C@H]2c2ccccc21,0.324,0.198,0.0698,0.0883,0.724,0.82,1.21,-2.47 (inactive),0.278,-0.195,1.47,-1.89 (inactive),-5.84 (inactive),1.44 (inactive),2.71,0.784 (inactive),0.107,1.24,1.09,-0.146
[N-]=[N+]=Nc1ccccc1[C@@H]1OC(c2ccc(OCCCO)cc2)=N[C@]1(CCS(=O)(=O)c1ccccc1)C(=O)NCCN1CCOCC1,0.483,1.88,0.0315,0.664,1.58,0.806,1.25,1.2 (inactive),0.925,0.417,1.55,-0.564 (inactive),-0.727 (inactive),0.519 (inactive),3.15,0.0992 (inactive),0.383,0.038,0.808,0.354
COCCOC(=O)N1C(=O)[C@@]2(c3cc(C#Cc4ccc(OC)cc4)ccc31)[C@H](C(=O)N1CCN(c3ncccn3)CC1)[C@H]1C(=O)O[C@H](c3ccccc3)[C@H](c3ccccc3)N1[C@@H]2c1ccccc1OCCO,-0.0234,0.0841,-0.124,0.475,0.711,0.0925,1.02,-0.425 (inactive),0.0402,-0.0994,1.45,3.33 (inactive),2.27 (inactive),7.9 (inactive),2.17,-0.332 (inactive),-0.0917,0.735,0.605,-0.0382
COc1ccc(C(O)C2C=CC3C(=O)N(c4ccccc4)C(=O)C3N2Nc2ccccc2)cc1OCc1ccccc1 (stereo not given),0.12,0.748,0.206,1.1,1.51,1.48,1.15,0.0678 (inactive),1.64,0.0515,1.57,-0.177 (inactive),1.3 (inactive),0.25 (inactive),3.53,-1.2 (inactive),0.104,0.88,1.03,0.0386
O=C1NC(=O)C2C1C=CC(C(O)c1ccc(Br)cc1)N2Nc1ccccn1 (stereo not given),0.253,0.156,0.0969,1.05,1.39,1.8,0.95,-0.383 (inactive),0.331,-0.0296,0.215,-1.26 (inactive),0.61 (inactive),-0.683 (inactive),1.18,-0.931 (inactive),0.119,0.248,0.63,0.315
O=c1cccc(-c2ccc(C(F)(F)F)cc2)o1,-0.0035,-0.814,-0.045,-0.173,-0.33,-0.289,-0.44,3.27 (inactive),-0.126,-0.0994,-1.99,-2.99 (inactive),-8.39 (active),0.427 (inactive),-0.0985,-0.491 (inactive),-0.16,-0.161,-0.894,-0.22
COCCCNC(=O)[C@@]1(Sc2ccc(C)cc2)CC(=O)N(Cc2cc(C(F)(F)F)cc(C(F)(F)F)c2)[C@@H]1c1ccc(CO)cc1,0.0028,0.525,-0.144,-0.29,0.0762,1.22,0.875,-0.42 (inactive),-0.168,0.213,1.54,-0.157 (inactive),-1.51 (inactive),-1.11 (inactive),1.46,-0.296 (inactive),-0.0927,1.6,0.715,-0.0531
C=C1C2CC3C(=C4C(CO[C@@H]4[C@H]4CCCN4S(=O)(=O)c4ccccc4[N+](=O)[O-])C4C(=O)N(C)C(=O)C34)CC2C(=O)N1C (stereo not given in full),-0.431,0.315,-0.125,0.36,0.574,1.12,0.0641,0.581 (inactive),0.174,0.0024,0.627,-0.0815 (inactive),-4.92 (inactive),-0.824 (inactive),0.303,-0.509 (inactive),-0.139,0.082,0.22,0.106
COc1cc(CO)cc(I)c1O[C@H]1C=C(C(=O)NCCO)C[C@@H](N(Cc2ccc(F)cc2)C(=O)C2CCCO2)[C@@H]1O (stereo not given in full),-0.625,0.114,-0.057,0.122,0.159,-0.0002,0.547,-0.851 (inactive),0.0494,0.142,-0.516,-0.558 (inactive),-0.389 (inactive),-0.188 (inactive),-0.492,3.2 (inactive),-0.116,0.0313,-0.331,-0.158
